Where “and” joins values, the source holds several entries; their conditions need not be identical. Identical values can stand only once. Records with an inconclusive call do not appear. Entries that show only a call come without a potency. Where a structure was tested more than once in an assay, its records may differ in their call. Calls of active or inactive are those of the source. The call rests on the fitted dose curve; in most records, active means well fitted curve in the direction sought with a large enough effect in the repeat runs; inconclusive means weak or mixed curves; inactive means no such curve, though single readings can be large; an effect the other way counts as inactive or inconclusive.
How the values were obtained:
[1] = qHTS RealTime-Glo MT Cell Viability Assay in HepG2 cells - 40 hour (AID 1224870); further: nearly all actives have a fitted effect of over 50% in size
Outline: (§1)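 HepG2 cells (600/well) mixed with RealTime-Glo MT reagent, settled 5 h at 37 C/5% CO2 before compound addition. Nonlytic NanoLuc luminescence from viable-cell prosubstrate reduction read repeatedly during 40 h treatment at 37 C.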

[2] = A CellTox Green Cytotoxicity Assay to monitor cytotoxicity in HEK293 cells - 40 hour (AID 1224871); further: nearly all actives have a fitted effect of over 45% in size; further: potency means the concentration at half of the fitted maximal effect
Outline: (§2)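 Tox21 screen in HEK293: membrane-impermeant cyanine dye fluoresces on binding dead-cell DNA; compound pinned 5 h post-seeding, plates held at 37 C, signal read repeatedly through 40 h.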

[3] = qHTS RealTime-Glo MT Cell Viability Assay in HEK293 cells - 16 hour (AID 1224872); further: top concentration of the series differs between compounds; nearly all actives have a fitted effect of over 50% in size
Outline: (§3)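 Reads taken at 0, 8, 16, 24, 32 and 40 h from the same wells. HEK293 cells (600/well) carried RealTime-Glo reagents from seeding, with compound added after a 5 h settle at 37 C.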

[4] = qHTS RealTime-Glo MT Cell Viability Assay in HepG2 cells - 8 hour (AID 1224873); further: nearly all actives have a fitted effect of over 55% in size
Outline: as §1

[5] = qHTS RealTime-Glo MT Cell Viability Assay in HEK293 cells - 40 hour (AID 1224874); conditions: RealTime-Glo luminescence; max response: stronger effect = lower value; further: nearly all actives have a fitted effect of over 50% in size
Outline: (§4)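 HEK293 + NanoLuc + prosubstrate, 600 cells/well; 5 h, 37 C/5% CO2; compound 23 nL in DMSO by pintool; 37 C; luminescence read at 0, 8, 16, 24, 32 and 40 h time points.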

[6] = A CellTox Green Cytotoxicity Assay to monitor cytotoxicity in HEK293 cells - 24 hour (AID 1224875); further: series mostly up to about 77 µM; nearly all actives have a fitted effect of over 45% in size
Outline: as §2

[7] = A CellTox Green Cytotoxicity Assay to monitor cytotoxicity in HepG2 cells - 16 hour (AID 1224876); further: nearly all actives have a fitted effect of over 45% in size
Outline: (§5)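 Measurements at 0, 8, 16, 24, 32 and 40 h of treatment captured CellTox Green fluorescence in HepG2 cells that had been co-plated with reagent and preincubated 5 h at 37 C/5% CO2.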

[8] = qHTS RealTime-Glo MT Cell Viability Assay in HepG2 cells - 32 hour (AID 1224877); further: nearly all actives have a fitted effect of over 55% in size
Outline: (§6)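 HepG2 suspension premixed with RealTime-Glo reagents is plated at 600 cells per well and left 5 h at 37 C/5% CO2. Compounds in DMSO then go in, and bioluminescence reflecting viable cell number is recorded over 40 h.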

[9] = A CellTox Green Cytotoxicity Assay to monitor cytotoxicity in HepG2 cells - 24 hour (AID 1224878); further: nearly all actives have a fitted effect of over 45% in size; further: potency means the concentration at half of the fitted maximal effect
Outline: as §5

[10] = A CellTox Green Cytotoxicity Assay to monitor cytotoxicity in HepG2 cells - 40 hour (AID 1224879); further: nearly all actives have a fitted effect of over 40% in size; further: potency means the concentration at half of the fitted maximal effect
Outline: as §5

[11] = qHTS RealTime-Glo MT Cell Viability Assay in HEK293 cells - 0 hour (AID 1224880)
Outline: as §4

[12] = A CellTox Green Cytotoxicity Assay to monitor cytotoxicity in HEK293 cells - 32 hour (AID 1224881); further: nearly all actives have a fitted effect of over 40% in size
Outline: as §2

[13] = A CellTox Green Cytotoxicity Assay to monitor cytotoxicity in HepG2 cells - 0 hour (AID 1224882); further: nearly all actives have a fitted effect of over 35% in size
Outline: as §5

[14] = A CellTox Green Cytotoxicity Assay to monitor cytotoxicity in HepG2 cells - 32 hour (AID 1224883); further: nearly all actives have a fitted effect of over 50% in size; further: potency means the concentration at half of the fitted maximal effect
Outline: as §5

[15] = A CellTox Green Cytotoxicity Assay to monitor cytotoxicity in HEK293 cells - 8 hour (AID 1224884); further: nearly all actives have a fitted effect of over 35% in size
Outline: as §2

[16] = qHTS RealTime-Glo MT Cell Viability Assay in HepG2 cells - 16 hour (AID 1224885); further: nearly all actives have a fitted effect of over 50% in size
Outline: as §6

[17] = qHTS RealTime-Glo MT Cell Viability Assay in HEK293 cells - 24 hour (AID 1224886)
Outline: as §3

[18] = qHTS RealTime-Glo MT Cell Viability Assay in HEK293 cells - 8 hour (AID 1224887)
Outline: as §4

[19] = A CellTox Green Cytotoxicity Assay to monitor cytotoxicity in HEK293 cells - 16 hour (AID 1224888); further: nearly all actives have a fitted effect of over 35% in size
Outline: as §2

[20] = qHTS RealTime-Glo MT Cell Viability Assay in HepG2 cells - 0 hour (AID 1224889); further: nearly all actives have a fitted effect of over 50% in size; further: potency means the concentration at half of the fitted maximal effect
Outline: as §6

Structure (SMILES)	outcome [1]	Potency [2]	Potency [3]	Potency [4]	max response [5]	Potency [6]	outcome [7]	outcome [8]	Potency [9]	Potency [10]	outcome [11]	Potency [12]	outcome [13]	Potency [14]	outcome [15]	Potency [16]	Potency [17]	Potency [18]	Potency [19]	Potency [20]
C=Cc1ccc(C)cc1	inactive	inactive	inactive	inactive	-4.48% (inactive) and 7.7% (inactive)	inactive	inactive	inactive	inactive	inactive	inactive	inactive	inactive	inactive	inactive	inactive	inactive	inactive	inactive	–
CC(C)CCCCCCCOC(=O)CCCCC(=O)OCCCCCCCC(C)C	inactive	inactive	inactive	inactive	-6.27% (inactive) and 3.22% (inactive)	inactive	inactive	inactive	inactive	inactive	inactive	inactive	inactive	inactive	inactive	inactive	inactive	inactive	inactive	inactive
CCNc1cccc(C)c1	inactive	inactive	inactive	inactive	-1.66% (inactive) and 8.48% (inactive)	inactive	inactive	inactive	inactive	inactive	inactive	inactive	inactive	inactive	inactive	inactive	inactive	inactive	inactive	inactive
CC(CCO)CC(C)(C)C (stereo not given)	inactive	inactive	inactive	inactive	-6.13% (inactive) and 0.884% (inactive)	inactive	inactive	inactive	inactive	inactive	inactive	inactive	inactive	inactive	inactive	inactive	inactive	inactive	inactive	inactive
CCCCOC(=O)c1ccc(N)cc1	inactive	inactive	inactive	inactive	0.814% (inactive)	inactive	inactive	inactive	inactive	inactive	inactive	inactive	inactive	inactive	inactive	inactive	inactive	inactive	inactive	24.2 µM (active) and inactive
COc1cc(OC)c(C(=O)CCCN2CCCC2)c(OC)c1	inactive	inactive	inactive	inactive	-11.2% (inactive) and -1.98% (inactive)	inactive	inactive	inactive	inactive	inactive	inactive	inactive	inactive	inactive	inactive	inactive	inactive	inactive	inactive	inactive
C=C(C)C(=O)OCC(C)C	inactive	inactive	inactive	inactive	0.908% (inactive) and 6.86% (inactive)	inactive	inactive	inactive	inactive	inactive	inactive	inactive	inactive	inactive	inactive	inactive	inactive	inactive	inactive	inactive
OCc1cccc(Oc2ccccc2)c1	inactive	inactive	inactive	inactive	-0.677% (inactive) and -9.74% (inactive)	inactive	inactive	inactive	inactive	inactive	inactive	inactive	inactive	inactive	inactive	inactive	inactive	inactive	inactive	inactive
CCCCC(C=O)CC (stereo not given)	inactive	inactive	inactive	inactive	-0.352% (inactive) and 2.13% (inactive)	inactive	inactive	inactive	inactive and 14.6 µM (active)	inactive and 14.6 µM (active)	inactive	inactive	inactive	inactive and 14.6 µM (active)	inactive	inactive	inactive	inactive	inactive	inactive
N#Cc1ccccc1	inactive	inactive	inactive	inactive	6.77% (inactive) and 3.17% (inactive)	inactive	inactive	inactive	inactive	inactive	inactive	inactive	inactive	inactive	inactive	inactive	inactive	inactive	inactive	inactive
COCCOC(=O)c1ccccc1C(=O)OCCOC	inactive	inactive	inactive	inactive	0.573% (inactive) and 0.131% (inactive)	inactive	inactive	inactive	inactive	inactive	inactive	inactive	inactive	inactive	inactive	inactive	inactive	inactive	inactive	inactive
CCCCCCCCCCN	inactive	inactive	inactive	inactive	0.163% (inactive) and 1.85% (inactive)	inactive	inactive	inactive	inactive	inactive	inactive	inactive	inactive	inactive	inactive	inactive	inactive	inactive	inactive	inactive
Cc1ccc2ncccc2c1	inactive	inactive	inactive	inactive	0.634% (inactive) and 3.71% (inactive)	inactive	inactive	inactive	inactive	inactive	inactive	inactive	inactive	inactive	inactive	inactive	inactive	inactive	inactive	inactive
O=c1[nH]cnc2[nH]ncc12	inactive	inactive	inactive	inactive	-0.951% (inactive) and 0.0063% (inactive)	inactive	inactive	inactive	inactive	inactive	inactive	inactive	inactive	inactive	inactive	inactive	inactive	inactive	inactive	inactive
O=C(O)/C=C/C(=O)O	inactive	inactive	inactive	inactive	-4.18% (inactive) and -12.4% (inactive)	inactive	inactive	inactive	inactive	inactive	inactive	inactive	inactive	inactive	inactive	inactive	inactive	inactive	inactive	–
C=CC(C)CCCC(C)(C)O (stereo not given)	inactive	inactive	inactive	inactive	5.11% (inactive) and 3.85% (inactive)	inactive	inactive	inactive	inactive	inactive	inactive	inactive	inactive	inactive	inactive	inactive	inactive	inactive	inactive	inactive
CC(=O)OCc1ccco1	inactive	inactive	inactive	inactive	3.13% (inactive) and 20% (inactive)	inactive	inactive	inactive	inactive	inactive	inactive	inactive	inactive	inactive	inactive	inactive	inactive	inactive	inactive	inactive
c1ccc(Oc2ccccc2)cc1	inactive	50.5 µM (active)	inactive	inactive	-2.3% (inactive) and -6.04% (inactive)	inactive	inactive	inactive	inactive	inactive	inactive	inactive	inactive	inactive	inactive	inactive	inactive	inactive	inactive	inactive
O=C1C(c2[nH]c3ccccc3c2O)=Nc2ccccc21	inactive	inactive	inactive	inactive	4.84% (inactive)	inactive	inactive	inactive	inactive	inactive	inactive	inactive	inactive	inactive	inactive	inactive	inactive	inactive	inactive	inactive
CN(C)c1ccc(O)c2c1C[C@H]1C[C@H]3[C@H](N(C)C)C(=O)C(C(N)=O)=C(O)[C@@]3(O)C(=O)C1=C2O	inactive	inactive	inactive	inactive	-2.64% (inactive) and -1.12% (inactive)	inactive	inactive	inactive	inactive	inactive	inactive	inactive	inactive	inactive	inactive	inactive	inactive	inactive	inactive	inactive
COc1ccccc1OCC(O)CO (stereo not given)	inactive	inactive	inactive	inactive	1.4% (inactive) and 1.84% (inactive)	inactive	inactive	inactive	inactive	inactive	inactive	inactive	inactive	inactive	inactive	inactive	inactive	inactive	inactive	inactive
Cc1ccc([N+](=O)[O-])cc1S(=O)(=O)O	inactive	inactive	inactive	inactive	6.39% (inactive) and 7.52% (inactive)	inactive	inactive	inactive	inactive	inactive	inactive	inactive	inactive	inactive	inactive	inactive	inactive	inactive	inactive	inactive
c1ccc2c(c1)Cc1ccccc1-2	inactive	39.5 µM (active) and 54.9 µM (active)	inactive	inactive	-9.32% (inactive) and 10% (inactive)	–	inactive	inactive	inactive	inactive	inactive	–	inactive	inactive	inactive	inactive	inactive	inactive	inactive	–
O=C(O)c1ccccc1C(=O)O	inactive	inactive	inactive	inactive	-5.44% (inactive) and 3.46% (inactive)	inactive	inactive	inactive	inactive	inactive	inactive	inactive	inactive	inactive	inactive	inactive	inactive	inactive	inactive	inactive
CCOC(=O)n1ccn(C)c1=S	inactive	inactive	inactive	inactive	1.12% (inactive) and 2.41% (inactive)	inactive	inactive	inactive	inactive	inactive	inactive	inactive	inactive	inactive	inactive	inactive	inactive	inactive	inactive	inactive
O=C(O)c1cc2ccccc2cc1O	inactive	inactive	inactive	inactive	-2.62% (inactive) and 6.1% (inactive)	inactive	inactive	inactive	inactive	inactive	inactive	inactive	inactive	inactive	inactive	inactive	inactive	inactive	inactive	inactive

Reference: PubChem BioAssay (Tox21)
